# Measurements as given in PubChem BioAssay (EPA / NIEHS).
# Results filed as inconclusive are left out. Calls of active or inactive are those of the source. Rule for the calls, unless noted: active = hit-call score of the fitted dose curve at least 0.9, where 1 is the maximum; inactive = score below 0.9.
# Key:
# [1] = ATG_DR4_LXR_CIS: Attagene CIS-FACTORIAL HepG2 Assay for human Liver X Receptor (LXR), DR4 submotif (AID 2282929); conditions: HepG2 Attagene DR4 cis-reporter, mRNA transcription; actives raise or lower the signal
# How it was run: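 Total RNA from 24 h-treated, MRTU-transfected HepG2 cells underwent reverse transcription, PCR, fluorescent primer extension and restriction digestion before capillary electrophoresis. Both increases and decreases in reporter signal were fitted against DMSO.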
# [2] = ATG_AP_1_CIS: Attagene CIS-FACTORIAL HepG2 Assay for human Activator Protein 1 (AP-1) (AID 2282931); conditions: HepG2 Attagene cis-factorial AP-1 reporter mRNA; actives raise or lower the signal
# How it was run: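 HepG2, transient cis-reporter transfection; 24 h; readout RT-PCR/CE fluorescence; DMSO baseline, gain and loss fitted.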
# [3] = ATG_Ets_CIS: Attagene CIS-FACTORIAL HepG2 Assay for human Erythroblast Transformation Specific (ETS) (AID 2282941); conditions: HepG2 ETS cis-reporter transcription, actives raise or lower the signal
# How it was run: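 Multiplexed reporter transcript profiling: HepG2, 24 h treatment, total RNA to cDNA, PCR, 6-FAM labelling, HpaI cut, capillary electrophoresis. Gain- or loss-of-signal fitted against DMSO.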
# [4] = target: Heat shock factor protein 1 (Homo sapiens) (UniProt Q00613); test: ATG_HSE_CIS: Attagene CIS-FACTORIAL HepG2 Assay for human Heat Shock Transcription Factor 1 (HSE) (AID 2282953); conditions: HepG2 HSE cis-reporter, Attagene RNA transcription; actives raise or lower the signal
# How it was run: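 HepG2 cells transfected with cis-promoter reporter units sensing endogenous transcription factor activity; reporter mRNA quantified 24 h post-dose by RT-PCR and capillary electrophoresis of 6-FAM-labelled products. Bidirectional fitting against DMSO.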
# [5] = target: Paired box protein Pax-6 (Homo sapiens) (UniProt P26367); test: ATG_Pax6_CIS: Attagene CIS-FACTORIAL HepG2 Assay for human Paired Box 6 (PAX6) (AID 2282956); conditions: HepG2 CIS-FACTORIAL PAX6 reporter transcription, RNA readout; actives raise or lower the signal
# How it was run: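 Values derive from bidirectional curve fitting of reporter mRNA signal relative to DMSO. HepG2 cells bearing transfected cis-regulated MRTUs were exposed for 24 h; transcripts were read by RT-PCR and capillary electrophoresis.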
# [6] = target: Signal transducer and activator of transcription 3 (Homo sapiens) (UniProt P40763); test: ATG_STAT3_CIS: Attagene CIS-FACTORIAL HepG2 Assay for human Signal Transducer and Activator of Transcription 3 (STAT3) (AID 2282963); conditions: HepG2, Attagene cis-factorial STAT3 reporter transcription; actives raise or lower the signal
# How it was run: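 Readout: fluorescent reporter mRNA fragments resolved by capillary electrophoresis. Setup: HepG2 transfected with MRTUs reporting endogenous transcription-factor activity, dosed 24 h. Gain or loss of signal fitted bidirectionally against DMSO control.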
# [7] = ATG_TA_CIS: Attagene CIS-FACTORIAL HepG2 Assay for human TA Basal Promoter (AID 2282964); conditions: HepG2 Attagene CIS-factorial TA basal promoter reporter; actives raise or lower the signal
# How it was run: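 HepG2 cells transiently transfected with multiple reporter units under cis promoter elements, reporting endogenous transcription factor activity; this endpoint tracks the TA basal promoter as background control. Reporter mRNA after 24 h dosing measured by RT-PCR/capillary electrophoresis; bidirectional fits versus DMSO.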
# [8] = ATG_TCF_b_cat_CIS: Attagene CIS-FACTORIAL HepG2 Assay for human T-Cell-Factor with beta-catenin (TCF/b-cat) (AID 2282965); conditions: HepG2 TCF/beta-catenin cis-reporter transcription, actives raise or lower the signal
# How it was run: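 HepG2, transient MRTU transfection, cis-element-driven reporters (endogenous TFs). 24 h compound exposure. Readout: reporter mRNA by RT-PCR + 6-FAM primer extension, HpaI digest, capillary electrophoresis. Gain/loss fit vs DMSO baseline.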
# [9] = ATG_TAL_CIS: Attagene CIS-FACTORIAL HepG2 Assay for human TAL Basal Promoter (AID 2282966); conditions: HepG2 Attagene cis-factorial TAL promoter reporter; actives raise or lower the signal;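 note: background control endpoint measuring basal TAL promoter reporter mRNA not a specific factor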
# How it was run: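 Human hepatoma HepG2 cells, transfected with promoter-regulated reporter units, were treated 24 h. Reporter transcript levels, measured through RT-PCR and capillary electrophoresis, were fitted for gain or loss relative to DMSO.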
# [10] = target: X-box-binding protein 1 (Homo sapiens) (UniProt P17861); test: ATG_Xbp1_CIS: Attagene CIS-FACTORIAL HepG2 Assay for human X-box Binding Protein 1 (XBP1) (AID 2282972); conditions: HepG2 XBP1 cis-element reporter, Attagene multiplex; actives raise or lower the signal
# How it was run: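 Human hepatoma HepG2, cis-element reporter system, 24 h treatment; mRNA quantified by RT-PCR/CE fluorescence; fit relative to DMSO.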
# [11] = target: Transcriptional activator Myb (Homo sapiens) (UniProt P10242); test: ATG_Myb_CIS: Attagene CIS-FACTORIAL HepG2 Assay for human Myeloblastosis (Myb) Proto-Oncogene Transcription Factor (AID 2282986); conditions: HepG2 Attagene CIS-FACTORIAL Myb reporter transcription; actives raise or lower the signal
# How it was run: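 After 24 h of compound dosing, total RNA from transfected HepG2 cells is reverse-transcribed and the reporter sequences amplified, labeled and separated by capillary electrophoresis. Values come from bidirectional fitting against DMSO.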
# [12] = ATG_NFI_CIS: Attagene CIS-FACTORIAL HepG2 Assay for human Nuclear Factor I (NFI) (AID 2282989); conditions: HepG2 cis-regulatory reporter, NFI response element transcription; actives raise or lower the signal
# How it was run: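 Endogenous TF activity in HepG2 cells transiently transfected with cis-element-driven multiplexed reporter units, read 24 h after dosing. Reporter mRNA quantified by RT-PCR, 6-FAM labelling, HpaI digestion and capillary electrophoresis; bidirectional fit versus DMSO.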
# [13] = target: Myc proto-oncogene protein (Homo sapiens) (UniProt P01106); test: ATG_Myc_CIS: Attagene CIS-FACTORIAL HepG2 Assay for human Myelocytomatosis (Myc) Proto-Oncogene Transcription Factor (AID 2282990); conditions: HepG2, Attagene cis-reporter transcription factor activity; actives raise or lower the signal
# How it was run: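 Read-out: fluorescent reporter mRNA fragments resolved by capillary electrophoresis after RT-PCR. Human HepG2 liver cells carried transfected cis-element reporter units and were dosed for 24 h. Gain or loss of signal fitted relative to DMSO baseline.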
# [14] = ATG_NRF2_ARE_CIS: Attagene CIS-FACTORIAL HepG2 Assay for human Nuclear Factor Erythroid 2 Related Factor 2 (NFR2) response to Antioxidant Response Elements (ARE) (AID 2282992); conditions: HepG2 Attagene ARE/NRF2 reporter, transcription factor activity; actives raise or lower the signal;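 for AC50: reporter mRNA level measured by RT-PCR and capillary electrophoresis fluorescence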
# How it was run: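 Fluorescence intensity of reporter-specific cDNA fragments, separated by capillary electrophoresis, reflects mRNA induction in transfected HepG2 cells at 24 h. Activity is fitted bidirectionally, DMSO serving as baseline.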
# [15] = ATG_Oct_MLP_CIS: Attagene CIS-FACTORIAL HepG2 Assay for human Octamer-Binding Transcription Factor (Oct) (AID 2282993); conditions: HepG2 Attagene cis-factorial Oct reporter, mRNA; actives raise or lower the signal
# How it was run: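 HepG2 cells transiently transfected with cis-element-driven reporter transcription units (endogenous TF activity); 24 h compound exposure. Reporter mRNA quantified by RT-PCR, 6-FAM labelling, HpaI digestion and capillary electrophoresis; bidirectional fit versus DMSO baseline.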
# [16] = target: Cellular tumor antigen p53 (Homo sapiens) (UniProt P04637); test: ATG_p53_CIS: Attagene CIS-FACTORIAL HepG2 Assay for human p53 Transcription Factor (AID 2282994); conditions: HepG2 p53 cis-element reporter, Attagene mRNA; actives raise or lower the signal
# How it was run: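 Transiently transfected HepG2 (multiple cis reporter transcription units); exposure 24 h; reporter RNA via RT-PCR, 6-FAM extension, 2 h HpaI digest at 37 C, CE detection; DMSO baseline.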
# [17] = ATG_XTT_Cytotoxicity: Cytotoxicity Assessment in the Attagene TRANS-FACTORIAL HepG2 Assay (AID 2283584; active = hit-call score of the fitted dose curve at least 0.9, where 1 is the maximum)
# How it was run: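 24 h chemical exposure of reporter-transfected HepG2; XTT signal loss vs DMSO indicates cytotoxicity.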
# [18] = ATG_CRE_CIS: Attagene CIS-FACTORIAL HepG2 Assay for human cAMP Responsive Element (CRE) binding protein 3 (AID 2282926); conditions: HepG2 CRE cis-reporter, Attagene multiplexed mRNA; actives raise or lower the signal
# How it was run: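 Liver-derived HepG2, transfected with a CRE-containing reporter panel, exposed 24 h; transcript levels sized and quantified by capillary electrophoresis of labelled amplicons; signal changes either way referenced to vehicle.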
# [19] = target: Hypoxia-inducible factor 1-alpha (Homo sapiens) (UniProt Q16665); test: ATG_HIF1a_CIS: Attagene CIS-FACTORIAL HepG2 Assay for human Hypoxia Inducible Factor 1 (HIF1A) (AID 2282951); conditions: HepG2 Attagene cis-factorial HIF1a reporter transcription; actives raise or lower the signal
# How it was run: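 After 24 h chemical exposure of reporter-transfected HepG2 cells, reporter cDNA was PCR-amplified, labelled by 6-FAM primer extension (2 min 95 C, 20 s 68 C, 10 min 72 C), HpaI-cut (2 h, 37 C) and analysed by CE.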
# [20] = target: Nuclear receptor subfamily 1 group I member 2 (Homo sapiens) (UniProt O75469); test: ATG_PXR_TRANS: Attagene TRANS-FACTORIAL HepG2 Assay for human Pregnane X Receptor (PXR) (AID 2283008; active = hit-call score of the fitted dose curve at least 0.9, where 1 is the maximum)
# How it was run: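 Transient HepG2 transfectants carrying multiplexed reporter transcription units; PXR activity read through a Gal4 chimera. 24 h exposure. RT-PCR/CE fluorescence; upward curve fit referenced to DMSO.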
# Heat shock factor protein 1 (Homo sapiens), sequence (Q00613 whole entry, looked up): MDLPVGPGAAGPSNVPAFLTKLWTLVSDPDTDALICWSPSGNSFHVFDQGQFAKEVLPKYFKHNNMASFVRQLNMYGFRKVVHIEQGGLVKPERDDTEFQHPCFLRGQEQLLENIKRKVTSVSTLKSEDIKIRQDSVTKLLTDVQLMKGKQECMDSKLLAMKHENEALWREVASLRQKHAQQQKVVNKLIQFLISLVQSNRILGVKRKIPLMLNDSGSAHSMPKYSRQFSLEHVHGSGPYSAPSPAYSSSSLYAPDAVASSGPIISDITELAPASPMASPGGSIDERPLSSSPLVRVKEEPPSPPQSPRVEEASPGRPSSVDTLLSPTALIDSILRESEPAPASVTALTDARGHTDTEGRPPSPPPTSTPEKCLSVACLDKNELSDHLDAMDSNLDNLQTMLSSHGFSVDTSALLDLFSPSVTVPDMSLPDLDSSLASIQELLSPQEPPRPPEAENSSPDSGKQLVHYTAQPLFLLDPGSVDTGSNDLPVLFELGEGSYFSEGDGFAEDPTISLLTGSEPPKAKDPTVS
# Transcriptional activator Myb (Homo sapiens), sequence (P10242 whole entry, looked up): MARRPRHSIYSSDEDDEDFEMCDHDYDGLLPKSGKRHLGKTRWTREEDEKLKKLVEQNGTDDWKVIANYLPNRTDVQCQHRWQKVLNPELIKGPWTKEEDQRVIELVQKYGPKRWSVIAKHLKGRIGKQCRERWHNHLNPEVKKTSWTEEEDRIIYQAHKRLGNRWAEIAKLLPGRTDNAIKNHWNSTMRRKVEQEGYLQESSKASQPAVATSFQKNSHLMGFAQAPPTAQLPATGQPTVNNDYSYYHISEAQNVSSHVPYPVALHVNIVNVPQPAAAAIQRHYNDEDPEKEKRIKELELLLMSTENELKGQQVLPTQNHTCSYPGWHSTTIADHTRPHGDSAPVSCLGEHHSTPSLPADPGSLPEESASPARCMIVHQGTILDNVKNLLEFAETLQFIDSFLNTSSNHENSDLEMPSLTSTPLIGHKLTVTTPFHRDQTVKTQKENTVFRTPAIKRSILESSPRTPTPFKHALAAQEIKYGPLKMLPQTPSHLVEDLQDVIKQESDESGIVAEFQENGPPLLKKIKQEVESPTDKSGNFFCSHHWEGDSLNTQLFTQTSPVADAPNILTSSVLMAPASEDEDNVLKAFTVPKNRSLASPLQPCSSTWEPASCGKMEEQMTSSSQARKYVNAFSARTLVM
# Nuclear receptor subfamily 1 group I member 2 (Homo sapiens), sequence (O75469 whole entry, looked up, the tested form may be a part): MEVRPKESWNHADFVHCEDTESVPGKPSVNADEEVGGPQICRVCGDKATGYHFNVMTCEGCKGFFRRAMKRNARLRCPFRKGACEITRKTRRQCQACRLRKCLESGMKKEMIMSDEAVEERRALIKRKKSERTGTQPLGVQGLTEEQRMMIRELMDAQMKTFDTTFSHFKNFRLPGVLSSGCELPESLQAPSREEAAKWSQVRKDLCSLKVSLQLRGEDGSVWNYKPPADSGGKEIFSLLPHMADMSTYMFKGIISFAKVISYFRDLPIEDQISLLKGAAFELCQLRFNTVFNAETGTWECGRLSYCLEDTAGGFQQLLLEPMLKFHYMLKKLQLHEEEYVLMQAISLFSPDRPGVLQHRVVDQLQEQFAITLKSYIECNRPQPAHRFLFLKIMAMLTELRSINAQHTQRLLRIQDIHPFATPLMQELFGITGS
# X-box-binding protein 1 (Homo sapiens), sequence (P17861 whole entry, looked up): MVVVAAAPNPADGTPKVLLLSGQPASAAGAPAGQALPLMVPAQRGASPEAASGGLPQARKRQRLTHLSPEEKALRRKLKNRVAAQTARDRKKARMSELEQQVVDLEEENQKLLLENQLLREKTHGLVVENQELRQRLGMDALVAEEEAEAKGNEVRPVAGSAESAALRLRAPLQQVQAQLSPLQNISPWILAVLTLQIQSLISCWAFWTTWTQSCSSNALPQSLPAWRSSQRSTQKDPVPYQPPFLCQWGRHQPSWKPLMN
# Myc proto-oncogene protein (Homo sapiens), sequence (P01106 whole entry, looked up, the tested form may be a part): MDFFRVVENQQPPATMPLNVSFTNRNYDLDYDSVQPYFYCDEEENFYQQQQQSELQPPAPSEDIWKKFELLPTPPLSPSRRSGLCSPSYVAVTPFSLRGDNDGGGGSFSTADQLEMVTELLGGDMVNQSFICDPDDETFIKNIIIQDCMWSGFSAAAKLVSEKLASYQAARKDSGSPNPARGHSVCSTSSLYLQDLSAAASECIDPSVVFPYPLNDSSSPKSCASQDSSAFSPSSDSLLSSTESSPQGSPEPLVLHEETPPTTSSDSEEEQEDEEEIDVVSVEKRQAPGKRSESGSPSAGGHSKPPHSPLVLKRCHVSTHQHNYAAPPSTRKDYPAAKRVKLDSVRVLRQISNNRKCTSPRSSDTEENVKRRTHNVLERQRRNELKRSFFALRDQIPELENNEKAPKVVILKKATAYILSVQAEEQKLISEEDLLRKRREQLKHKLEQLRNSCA
# Hypoxia-inducible factor 1-alpha (Homo sapiens), sequence (Q16665 whole entry, looked up): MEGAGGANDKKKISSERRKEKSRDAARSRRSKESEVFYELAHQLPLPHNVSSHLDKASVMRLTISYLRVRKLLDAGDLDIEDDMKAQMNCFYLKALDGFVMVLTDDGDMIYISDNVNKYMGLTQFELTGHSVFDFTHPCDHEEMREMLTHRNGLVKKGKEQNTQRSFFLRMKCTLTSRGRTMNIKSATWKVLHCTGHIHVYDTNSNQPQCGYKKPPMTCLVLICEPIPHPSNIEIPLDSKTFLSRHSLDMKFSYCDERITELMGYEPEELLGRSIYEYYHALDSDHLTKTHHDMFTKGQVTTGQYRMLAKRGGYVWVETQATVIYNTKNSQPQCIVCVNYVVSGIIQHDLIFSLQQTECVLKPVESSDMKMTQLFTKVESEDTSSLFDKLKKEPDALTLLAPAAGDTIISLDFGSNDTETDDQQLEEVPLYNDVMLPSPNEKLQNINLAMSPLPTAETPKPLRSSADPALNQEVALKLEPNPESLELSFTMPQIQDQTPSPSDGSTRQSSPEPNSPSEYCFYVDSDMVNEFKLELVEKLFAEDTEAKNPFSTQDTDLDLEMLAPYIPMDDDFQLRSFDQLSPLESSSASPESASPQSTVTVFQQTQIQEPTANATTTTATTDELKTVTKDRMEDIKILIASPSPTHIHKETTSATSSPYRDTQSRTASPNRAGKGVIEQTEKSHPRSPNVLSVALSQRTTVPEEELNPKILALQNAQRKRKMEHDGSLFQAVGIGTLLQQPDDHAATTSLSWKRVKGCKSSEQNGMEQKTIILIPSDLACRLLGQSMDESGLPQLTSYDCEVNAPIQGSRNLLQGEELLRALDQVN
# Cellular tumor antigen p53 (Homo sapiens), sequence (P04637 whole entry, looked up): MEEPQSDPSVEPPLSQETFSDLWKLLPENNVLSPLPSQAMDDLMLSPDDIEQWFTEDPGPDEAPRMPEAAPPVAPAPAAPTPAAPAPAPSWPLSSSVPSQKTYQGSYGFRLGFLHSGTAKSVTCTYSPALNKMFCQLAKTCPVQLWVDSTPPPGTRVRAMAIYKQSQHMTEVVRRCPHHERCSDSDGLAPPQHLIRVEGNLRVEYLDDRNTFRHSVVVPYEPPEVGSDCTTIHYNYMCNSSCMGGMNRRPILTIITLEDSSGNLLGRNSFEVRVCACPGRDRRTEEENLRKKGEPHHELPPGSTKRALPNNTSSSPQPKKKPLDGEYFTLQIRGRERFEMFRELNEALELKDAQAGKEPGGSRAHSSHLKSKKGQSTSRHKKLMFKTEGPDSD
# Paired box protein Pax-6 (Homo sapiens), sequence (P26367 whole entry, looked up): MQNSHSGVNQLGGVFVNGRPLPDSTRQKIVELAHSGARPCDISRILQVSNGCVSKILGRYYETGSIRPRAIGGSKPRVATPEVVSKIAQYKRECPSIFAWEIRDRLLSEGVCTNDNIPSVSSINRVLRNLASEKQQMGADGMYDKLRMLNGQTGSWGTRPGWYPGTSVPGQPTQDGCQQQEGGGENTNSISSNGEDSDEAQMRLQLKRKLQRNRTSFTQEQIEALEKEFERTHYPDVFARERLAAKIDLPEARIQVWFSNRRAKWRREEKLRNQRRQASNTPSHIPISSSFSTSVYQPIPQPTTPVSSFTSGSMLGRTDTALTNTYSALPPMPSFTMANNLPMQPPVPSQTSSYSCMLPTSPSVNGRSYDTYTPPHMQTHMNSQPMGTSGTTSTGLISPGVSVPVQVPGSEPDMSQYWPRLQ
# Signal transducer and activator of transcription 3 (Homo sapiens), sequence (P40763 whole entry, looked up, the tested form may be a part): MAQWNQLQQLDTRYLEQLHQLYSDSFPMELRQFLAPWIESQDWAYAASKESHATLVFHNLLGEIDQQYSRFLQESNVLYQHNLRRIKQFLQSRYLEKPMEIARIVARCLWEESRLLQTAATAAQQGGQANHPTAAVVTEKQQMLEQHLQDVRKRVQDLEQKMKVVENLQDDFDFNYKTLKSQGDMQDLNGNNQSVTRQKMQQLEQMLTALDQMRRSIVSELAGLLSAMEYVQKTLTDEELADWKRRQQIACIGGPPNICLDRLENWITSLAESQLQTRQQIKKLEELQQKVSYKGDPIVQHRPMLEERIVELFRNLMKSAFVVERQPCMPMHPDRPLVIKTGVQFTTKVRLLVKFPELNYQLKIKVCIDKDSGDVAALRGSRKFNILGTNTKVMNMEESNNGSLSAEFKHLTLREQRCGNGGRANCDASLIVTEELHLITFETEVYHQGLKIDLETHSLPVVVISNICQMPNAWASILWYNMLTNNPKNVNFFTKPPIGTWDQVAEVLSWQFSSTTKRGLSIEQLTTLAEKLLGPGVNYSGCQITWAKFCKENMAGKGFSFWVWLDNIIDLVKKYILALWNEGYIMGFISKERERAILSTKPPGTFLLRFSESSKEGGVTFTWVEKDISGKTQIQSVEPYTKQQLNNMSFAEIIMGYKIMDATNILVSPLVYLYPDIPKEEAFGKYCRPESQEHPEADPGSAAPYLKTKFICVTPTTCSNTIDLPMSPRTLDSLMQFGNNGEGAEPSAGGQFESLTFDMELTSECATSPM
smiles,measurement,setting,value
CCc1cc(C(N)=S)ccn1,outcome,[1],inactive
same,outcome,[2],inactive
same,outcome,[3],inactive
same,outcome,[4],inactive
same,outcome,[5],inactive
same,outcome,[6],inactive
same,outcome,[7],inactive
same,outcome,[8],inactive
same,outcome,[9],inactive
same,outcome,[10],inactive
same,outcome,[11],inactive
same,outcome,[12],inactive
same,outcome,[13],inactive
same,outcome,[14],inactive
same,outcome,[15],inactive
same,outcome,[16],inactive
same,outcome,[17],inactive
CCCC[N+]1(C)CCCC1,outcome,[18],inactive
same,outcome,[1],inactive
same,outcome,[3],inactive
same,outcome,[19],inactive
same,outcome,[4],inactive
same,outcome,[6],inactive
same,outcome,[7],inactive
same,outcome,[8],inactive
same,outcome,[9],inactive
same,outcome,[10],inactive
same,outcome,[11],inactive
same,outcome,[12],inactive
same,outcome,[13],inactive
same,outcome,[14],inactive
same,outcome,[15],inactive
same,outcome,[16],inactive
same,outcome,[17],inactive
OCCN(CCO)c1cccc(Cl)c1,outcome,[1],inactive
same,outcome,[2],inactive
same,outcome,[3],inactive
same,outcome,[19],inactive
same,outcome,[4],inactive
same,outcome,[6],inactive
same,outcome,[7],inactive
same,outcome,[8],inactive
same,outcome,[9],inactive
same,outcome,[10],inactive
same,outcome,[11],inactive
same,outcome,[12],inactive
same,outcome,[13],inactive
same,AC50,[14],175 µM (active)
same,outcome,[15],inactive
same,outcome,[16],inactive
same,outcome,[20],inactive
same,outcome,[17],inactive
Sc1nc2ccccc2s1,outcome,[1],inactive
same,outcome,[2],inactive
same,outcome,[3],inactive
same,outcome,[19],inactive
same,outcome,[4],inactive
same,outcome,[6],inactive
same,outcome,[7],inactive
same,outcome,[8],inactive
same,outcome,[9],inactive
same,outcome,[10],inactive
same,outcome,[11],inactive
same,outcome,[12],inactive
same,outcome,[13],inactive
same,AC50,[14],100 µM (active)
same,outcome,[15],inactive
same,outcome,[16],inactive
same,outcome,[20],inactive
same,outcome,[17],inactive
CC1(C)S[C@@H]2[C@H](NC(=O)[C@H](N)c3ccccc3)C(=O)N2[C@H]1C(=O)O,outcome,[1],inactive
same,outcome,[4],inactive
same,outcome,[5],inactive
same,outcome,[6],inactive
same,outcome,[7],inactive
same,outcome,[8],inactive
same,outcome,[9],inactive
same,outcome,[10],inactive
same,outcome,[11],inactive
same,outcome,[12],inactive
same,outcome,[13],inactive
same,outcome,[14],inactive
same,outcome,[15],inactive
same,outcome,[16],inactive
same,outcome,[20],inactive
same,outcome,[17],inactive
CCCCOC(=O)COc1ccc(Cl)cc1Cl,outcome,[18],inactive
same,outcome,[1],inactive
same,outcome,[19],inactive
same,outcome,[4],inactive
same,outcome,[6],inactive
same,outcome,[7],inactive
same,outcome,[8],inactive
same,outcome,[9],inactive
same,outcome,[10],inactive
same,outcome,[11],inactive
same,outcome,[12],inactive
same,outcome,[13],inactive
same,outcome,[14],inactive
same,outcome,[15],inactive
same,outcome,[16],inactive
same,outcome,[20],inactive
same,outcome,[17],inactive
CCCCC(CC)COC(=O)CS (stereo unspecified),outcome,[18],inactive
same,outcome,[1],inactive
same,outcome,[3],inactive
same,outcome,[19],inactive
same,outcome,[4],inactive
same,outcome,[6],inactive
same,outcome,[7],inactive
same,outcome,[8],inactive
same,outcome,[9],inactive
same,outcome,[10],inactive
same,outcome,[11],inactive
same,outcome,[12],inactive
same,outcome,[13],inactive
same,outcome,[14],inactive
same,outcome,[15],inactive
same,outcome,[16],inactive
same,outcome,[20],inactive
C[C@H]1C[C@H]2[C@@H]3CCC4=CC(=O)C=C[C@]4(C)[C@@]3(F)[C@@H](O)C[C@]2(C)[C@@]1(O)C(=O)CO,AC50,[1],166 µM (active)
same,outcome,[3],inactive
same,outcome,[4],inactive
same,AC50,[5],69 µM (active)
same,outcome,[6],inactive
same,AC50,[7],100 µM (active)
same,AC50,[8],150 µM (active)
same,outcome,[9],inactive
same,AC50,[10],158 µM (active)
same,AC50,[11],180 µM (active)
same,outcome,[12],inactive
same,outcome,[13],inactive
same,outcome,[15],inactive
same,AC50,[16],39.4 µM (active)
same,AC50,[20],0.685 µM (active)
same,outcome,[17],inactive
